# In the supplement of paper PMC12494721:
# Structures can show the parent of a compound that is named as a salt.
# Columns and labels:
# Conditions in all cases: incubation time: 27 h, anaerobic, 37 °C;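 for the amine columns active = adjusted P below 0.05 in both replicates with a change the same way and a mean fold change under 0.8 or over 1.25; inactive = the rest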
# [1] = tested on: Clostridium sporogenes DSM 1664; test: growth (OD595) fold change vs plate DMSO controls (fold change (ratio)); higher = more growth
# Outline: (§1)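 The 96-well mGAM cultures had been kept anaerobic for 27 h at 37 °C before being shaken and read at 595 nm. Blank subtraction, compound background correction with 20 µM compound solutions in water, and a calibration factor of 5 turned the readings into OD. Growth is given as the fold change versus the median of plate DMSO controls. Fold changes above 1.5 were set to NA, and the values are means of 2 biological replicates.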
# Escherichia coli IAI1 [2] = test: as above
# Outline: as §1
# [3] = tested on: Klebsiella aerogenes DSM 30053; test: as above
# Outline: as §1
# [4] = tested on: Ruminococcus gnavus DSM 108212; test: as above
# Outline: as §1
# [5] = tested on: Klebsiella aerogenes DSM 30053; test: fold change of Histamine concentration vs plate DMSO controls (fold change (ratio)); higher = more amine produced, active = hit call of the paper (significant change in both replicates, either direction)
# Outline: (§2)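 Anaerobic mGAM cultures of four gut bacterial strains were grown at 37 °C for 27 h in 80 µL wells, starting at OD 0.1 before 1:1 dilution. Compounds were at 20 µM final (sweeteners 50 µM). Whole cultures were extracted with cold acetonitrile/methanol containing 0.1% formic acid and centrifuged. Amines were quantified by LC–triple-quadrupole MS (dynamic MRM) against external calibration curves and drift-corrected within batch. Each value is the fold change versus plate DMSO controls, averaged over 2 biological replicates.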
# [6] = tested on: Clostridium sporogenes DSM 1664; test: fold change of Tryptamine concentration vs plate DMSO controls (fold change (ratio)); higher = more amine produced, active = hit call of the paper (significant change in both replicates, either direction)
# Outline: as §2
# [7] = tested on: Ruminococcus gnavus DSM 108212; test: as above
# Outline: as §2
# Escherichia coli IAI1 [8] = test: fold change of Putrescine concentration vs plate DMSO controls (fold change (ratio)); higher = more amine produced, active = hit call of the paper (significant change in both replicates, either direction)
# Outline: as §2
# [9] = tested on: Klebsiella aerogenes DSM 30053; test: as above
# Outline: as §2
# Escherichia coli IAI1 [10] = test: fold change of Cadaverine concentration vs plate DMSO controls (fold change (ratio)); higher = more amine produced, active = hit call of the paper (significant change in both replicates, either direction)
# Outline: as §2
# [11] = tested on: Klebsiella aerogenes DSM 30053; test: as above
# Outline: as §2
# [12] = tested on: Ruminococcus gnavus DSM 108212; test: fold change of 2-Phenylethylamine concentration vs plate DMSO controls (fold change (ratio)); higher = more amine produced, active = hit call of the paper (significant change in both replicates, either direction)
# Outline: as §2
SMILES,growth [1],growth (Escherichia coli IAI1 [2]),growth [3],growth [4],fold change of Histamine concentration [5],fold change of Tryptamine concentration [6],fold change of Tryptamine concentration [7],fold change of Putrescine concentration (Escherichia coli IAI1 [8]),fold change of Putrescine concentration [9],fold change of Cadaverine concentration (Escherichia coli IAI1 [10]),fold change of Cadaverine concentration [11],fold change of 2-Phenylethylamine concentration [12]
Cc1cc2c(s1)Nc1ccccc1N=C2N1CCN(C)CC1 [Olanzapine] (20 µM),1.16,1.13,1.04,1.19,0.961 (inactive),0.966 (inactive),0.922 (inactive),1.04 (inactive),0.988 (inactive),0.945 (inactive),0.999 (inactive),0.944 (inactive)
CCCN(CCC)C(=O)C(CCC(=O)O)NC(=O)c1ccccc1 (centres undefined) [Proglumide] (20 µM),0.898,1.36,1.01,0.78,0.906 (inactive),1.44 (active),1.06 (inactive),1.31 (active),0.919 (inactive),0.929 (inactive),1.01 (inactive),1.11 (inactive)
CS(=O)(=O)c1ccc([C@@H](O)[C@@H](CO)NC(=O)C(Cl)Cl)cc1 [Thiamphenicol] (20 µM),0.937,0.551,0.468,0.18,0.0658 (active),0.738 (active),0.141 (active),0.321 (active),0.426 (active),1.17 (inactive),0.957 (inactive),0.145 (active)
Nc1ccc2cc3ccc(N)cc3nc2c1 [Proflavine hemisulfate] (20 µM),1.13,0.951,1,1.02,0.816 (inactive),1 (inactive),0.861 (inactive),1.03 (inactive),0.963 (inactive),1.16 (inactive),0.982 (inactive),0.861 (inactive)
Cc1onc(-c2c(F)cccc2Cl)c1C(=O)N[C@@H]1C(=O)N2[C@@H]1SC(C)(C)[C@@H]2C(=O)O [Flucloxacillin sodium] (20 µM),0,1.02,0.993,0,0.99 (inactive),0.0254 (active),0.0375 (active),1.01 (inactive),1.02 (inactive),1.07 (inactive),1.02 (inactive),0.0397 (active)
CC(=O)c1ccc2c(c1)N(CCCN1CCC(CCO)CC1)c1ccccc1S2 [Piperacetazine] (20 µM),0.454,0.148,0.138,0,0.95 (inactive),1.32 (inactive),1.17 (inactive),0.95 (inactive),0.978 (inactive),0.846 (inactive),0.993 (inactive),1.29 (inactive)
Cc1ncc([N+](=O)[O-])n1CCO [Metronidazole] (20 µM),0.00188,1.04,1.02,0.0847,0.975 (inactive),0.011 (active),0.0917 (active),0.94 (inactive),1.05 (inactive),0.997 (inactive),1.1 (inactive),0.0796 (active)
CCOC(=O)O[C@]1(C(=O)OCCl)CC[C@H]2[C@@H]3CCC4=CC(=O)C=C[C@]4(C)[C@H]3[C@@H](O)C[C@@]21C [Loteprednol etabonate] (20 µM),1.29,1.26,1.08,1.08,0.899 (inactive),1.03 (inactive),1.01 (inactive),1.25 (inactive),1 (inactive),0.955 (inactive),1.01 (inactive),1.02 (inactive)
CC1(C)OC(=O)NC1=O [Dimethadione] (20 µM),0.999,0.98,0.949,1.02,0.952 (inactive),1.03 (inactive),0.747 (inactive),1.02 (inactive),1 (inactive),1.01 (inactive),0.992 (inactive),0.853 (inactive)
NC(=O)NS(=O)(=O)c1ccc(N)cc1 [Sulfacarbamide] (20 µM),0.977,1.02,0.993,0.94,1.04 (inactive),0.967 (inactive),1 (inactive),1.01 (inactive),1.02 (inactive),1 (inactive),1.01 (inactive),0.972 (inactive)
O=C1[C@H]2CCCC[C@H]2C(=O)N1CCCCN1CCN(c2nsc3ccccc23)CC1 [Perospirone hydrochloride] (20 µM),1.12,0.968,1.01,1.32,0.986 (inactive),1.02 (inactive),0.767 (inactive),0.989 (inactive),1.01 (inactive),1.03 (inactive),1.02 (inactive),0.819 (inactive)
COc1cc(C(=O)OCCCN2CCCN(CCCOC(=O)c3cc(OC)c(OC)c(OC)c3)CC2)cc(OC)c1OC [Dilazep dihydrochloride] (20 µM),1.06,1.07,0.99,0.894,0.938 (inactive),1.08 (inactive),1.09 (inactive),1.01 (inactive),0.937 (inactive),0.968 (inactive),1.01 (inactive),1.12 (inactive)
